Shown are actives, neighbours in structure and some others; about 12% of the full set was active somewhere.
JMJD2A Tudor inh – qHTS Assay for Inhibitors of JMJD2A-Tudor Domain; Lysine-specific demethylase 4A (Homo sapiens), O75164; AlphaScreen JMJD2A-Tudor / H3K4me3 peptide binding; Potency, µM (highest dose often 114 µM), for inactives: at the top dose activity change, negative = inhibition, hits mostly inhibitors; 4.4% of 390,000 active; further: on the % scale 0 is the no-effect control and ±100 the full control effect; nearly all actives have a fitted effect of over 50% in size
Sfp PPTase inh – qHTS Assay for Inhibitors of Bacillus subtilis Sfp phosphopantetheinyl transferase (PPTase). 4'-phosphopantetheinyl transferase ffp (Bacillus subtilis), Q9F4F7. Biochemical Sfp PPTase activity, qHTS. Potency, µM, for inactives: largest response in the series, negative = inhibition, hits mostly inhibitors. 3.5% of 310,000 active;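 further: the enzyme is Sfp with the accession as filed and its product quenches rhodamine fluorescence; 0% = enzyme reaction without inhibitor and -100% = no enzyme wells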
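Reaction rates are the 30-min fluorescence difference (ex 525, em 598 nm) in wells containing 15 nM Sfp, 5 uM rhodamine-CoA and 12.5 uM BHQ-2-YbbR at pH 7.6 with 10 mM MgCl2.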
TDP1 block – qHTS Assay for Inhibitors of Tyrosyl-DNA Phosphodiesterase (TDP1); Tyrosyl-DNA phosphodiesterase 1 (Homo sapiens), Q9NUW8; recombinant TDP1, AlphaScreen DNA substrate cleavage; Potency, µM (titrated, usually from 130 µM), for inactives: at the top dose activity change, negative = inhibition, most hits filed as inhibitors; 0.28% of 350,000 active; AID 485290, 2010; further: on the % scale 0 is the no-effect control and ±100 the full control effect; nearly all actives have a fitted effect of over 40% in size
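Tdp1 1 nM final; 15 min RT w/ cpd; substrate 15 nM, 5 min; beads 10 ug/ml, 10 min; AlphaScreen read. Neg ctrl: no enzyme.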
BAZ2B block – qHTS Assay for Inhibitors of BAZ2B; AlphaScreen BAZ2B-H3K14Ac peptide displacement; Bromodomain adjacent to zinc finger domain protein 2B (Homo sapiens), Q9UIF8; Potency, µM (doses to about 114 µM), without a hit: at the top dose activity change, negative = inhibition, most hits filed as inhibitors; 4.4% of 360,000 active; further: on the % scale 0 is the no-effect control and ±100 the full control effect; nearly all actives have a fitted effect of over 60% in size
Target sequence (Q9UIF8 whole entry, looked up, the tested form may be a part): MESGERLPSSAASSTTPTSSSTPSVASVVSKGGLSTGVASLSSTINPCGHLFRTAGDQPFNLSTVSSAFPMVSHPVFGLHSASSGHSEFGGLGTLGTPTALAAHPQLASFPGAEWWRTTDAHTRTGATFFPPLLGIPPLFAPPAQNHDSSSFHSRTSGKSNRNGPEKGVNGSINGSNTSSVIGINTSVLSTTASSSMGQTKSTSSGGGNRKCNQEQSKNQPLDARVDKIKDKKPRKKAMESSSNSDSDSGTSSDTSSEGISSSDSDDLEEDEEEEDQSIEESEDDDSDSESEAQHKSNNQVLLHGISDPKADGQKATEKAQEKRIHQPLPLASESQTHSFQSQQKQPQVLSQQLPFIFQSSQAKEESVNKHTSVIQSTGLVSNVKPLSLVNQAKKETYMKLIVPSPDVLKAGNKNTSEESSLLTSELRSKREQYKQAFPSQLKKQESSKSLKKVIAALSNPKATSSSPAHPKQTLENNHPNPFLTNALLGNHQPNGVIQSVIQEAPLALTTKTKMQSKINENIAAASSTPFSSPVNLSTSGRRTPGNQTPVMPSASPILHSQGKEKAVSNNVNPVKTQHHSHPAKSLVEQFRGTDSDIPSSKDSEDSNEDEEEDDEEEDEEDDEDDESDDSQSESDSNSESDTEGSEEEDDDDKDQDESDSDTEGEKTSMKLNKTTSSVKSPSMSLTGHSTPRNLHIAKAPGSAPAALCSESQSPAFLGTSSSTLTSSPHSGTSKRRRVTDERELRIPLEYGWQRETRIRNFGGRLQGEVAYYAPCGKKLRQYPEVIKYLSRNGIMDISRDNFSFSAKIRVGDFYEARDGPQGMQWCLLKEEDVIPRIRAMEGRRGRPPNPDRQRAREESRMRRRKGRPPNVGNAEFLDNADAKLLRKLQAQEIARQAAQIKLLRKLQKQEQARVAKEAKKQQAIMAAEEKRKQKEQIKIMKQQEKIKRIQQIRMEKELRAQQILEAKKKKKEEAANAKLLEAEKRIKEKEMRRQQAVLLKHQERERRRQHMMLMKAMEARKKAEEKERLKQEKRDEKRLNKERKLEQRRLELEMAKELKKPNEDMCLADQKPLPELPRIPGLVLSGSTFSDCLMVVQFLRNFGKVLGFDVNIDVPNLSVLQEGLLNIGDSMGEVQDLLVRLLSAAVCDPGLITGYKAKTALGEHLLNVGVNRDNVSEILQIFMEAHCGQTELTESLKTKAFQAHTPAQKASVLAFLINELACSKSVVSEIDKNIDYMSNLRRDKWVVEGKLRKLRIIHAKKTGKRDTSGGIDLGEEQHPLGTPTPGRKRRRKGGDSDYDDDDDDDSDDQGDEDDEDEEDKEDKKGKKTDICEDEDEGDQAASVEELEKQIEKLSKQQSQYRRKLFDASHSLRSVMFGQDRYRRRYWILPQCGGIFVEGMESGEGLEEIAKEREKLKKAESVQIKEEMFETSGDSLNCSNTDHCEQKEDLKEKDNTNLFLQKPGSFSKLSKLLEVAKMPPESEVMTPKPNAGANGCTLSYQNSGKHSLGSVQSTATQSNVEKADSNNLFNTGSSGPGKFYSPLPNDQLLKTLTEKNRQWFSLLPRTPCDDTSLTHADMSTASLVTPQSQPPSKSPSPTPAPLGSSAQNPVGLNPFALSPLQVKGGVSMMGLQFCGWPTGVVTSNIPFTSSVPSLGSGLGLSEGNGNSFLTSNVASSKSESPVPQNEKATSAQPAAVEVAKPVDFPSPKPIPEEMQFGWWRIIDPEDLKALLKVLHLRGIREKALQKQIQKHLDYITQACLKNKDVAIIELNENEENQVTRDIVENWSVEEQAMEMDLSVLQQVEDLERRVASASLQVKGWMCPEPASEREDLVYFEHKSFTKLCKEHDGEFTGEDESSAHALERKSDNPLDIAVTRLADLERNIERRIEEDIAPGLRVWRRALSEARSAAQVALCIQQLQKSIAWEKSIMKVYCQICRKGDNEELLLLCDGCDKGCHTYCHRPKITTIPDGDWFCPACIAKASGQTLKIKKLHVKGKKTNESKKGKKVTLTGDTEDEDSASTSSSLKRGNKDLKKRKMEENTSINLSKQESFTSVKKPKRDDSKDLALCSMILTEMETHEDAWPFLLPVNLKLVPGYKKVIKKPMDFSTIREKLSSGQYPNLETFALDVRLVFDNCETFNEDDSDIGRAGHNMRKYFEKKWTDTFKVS
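In this displacement format the biotinylated H3(5-23) peptide acetylated at Lys14 serves as ligand at 50 nM, with BAZ2B at 50 nM in PBS pH 7.4 containing 0.01% Tween-20. Donor and acceptor beads are 10 ug/mL final.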
G9a block – qHTS Assay for Inhibitors of Histone Lysine Methyltransferase G9a | Histone-lysine N-methyltransferase EHMT2 (Homo sapiens), Q96KQ7 | G9a H3K9 monomethylation, AlphaScreen, 2 h | Potency, µM (titrated, usually from 102 µM), for the others: at the top dose activity, negative = inhibition, hits mostly inhibitors | 8.8% of 350,000 active; further: on the % scale 0 is the no-effect control and ±100 the full control effect; nearly all actives have a fitted effect of over 75% in size
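Readings reflect AlphaScreen signal from monomethyl-H3K9 antibody detection. HMT at 20 nM; substrate b-H3K9 500 nM; cofactor SAM 20 uM; 2 h RT reaction; compounds tested as titrations in qHTS with 15 min preincubation.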
HP1b chromo inh – HTS for Inhibitors of HP1-beta Chromodomain Interactions with Methylated Histone Tails | Chromobox protein homolog 1 (Homo sapiens), P83916 | AlphaScreen HP1-beta / biotin-H3K9me3 peptide binding | Potency, µM (top dose mostly 114 µM), without a hit: top-dose activity change, negative = inhibition, hits mostly inhibitors | 0.56% of 390,000 active; further: nearly all actives have a fitted effect of over 70% in size
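AlphaScreen: HP1-beta (50 nM) preformed 30 min with biotin-H3(1-18)K9me3 peptide (50 nM) in PBS pH 7.4, 0.01% Tween-20. Compound added for 30 min at RT, then streptavidin donor/nickel chelate acceptor beads (10 ug/mL) for 30 min.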
Starred values were filed as active, the others as inactive; [ ] = another dose, or the depositor's remark. The call rests on the fitted dose curve; in most records, active means well fitted curve in the direction sought with a large enough effect; inconclusive means small, poorly fitted or top-dose-only effect, or another doubt; inactive means no such curve, though single readings can be large; an effect the other way counts as inactive or inconclusive. Potency means the concentration at half of the fitted maximal effect.

How did COC(=O)C1=C(C(=O)OC)C(c2ccc(OC)c(OC)c2)c2sc(=O)[nH]c2S1 (centres undefined) do in these assays?
JMJD2A Tudor inh: 40µM*; Sfp PPTase inh: 20µM*; TDP1 block: 5%; BAZ2B block: -34%; G9a block: 28µM*; HP1b chromo inh: -9%

Results for Cc1cccc(OCC(=O)OC(C)CN2CCCCC2)c1 (centres undefined) ?
JMJD2A Tudor inh: 9%; Sfp PPTase inh: -3%; TDP1 block: 35µM*; BAZ2B block: 2%; HP1b chromo inh: 35%

Results for COc1cccc(/C=C/C(=O)OCC(=O)Nc2ccc(Cl)c(S(=O)(=O)N(C)C)c2)c1 ?
JMJD2A Tudor inh: -5%; Sfp PPTase inh: inconclusive; TDP1 block: -4%; BAZ2B block: -25%; G9a block: 9%; HP1b chromo inh: 35%

How did Cc1ccccc1C(=O)Nc1cccc(C(=O)OCc2cc(=O)n3ccsc3n2)c1 do in these assays?
JMJD2A Tudor inh: -9%; TDP1 block: 4%; BAZ2B block: -9%; G9a block: 15%[59 µM]; HP1b chromo inh: 10%

How did CC(=O)N1CCc2cc(C(=O)CN3CCN(c4ccccc4F)CC3)ccc21 do in these assays?
JMJD2A Tudor inh: -20%; Sfp PPTase inh: 50µM*; TDP1 block: 4%; BAZ2B block: -34%; G9a block: 14µM*; HP1b chromo inh: 36%

How did COc1ccc(CN2CCN(Cc3ccccc3C(F)(F)F)CC2)c(OC)c1 do in these assays?
JMJD2A Tudor inh: 1.6µM*; Sfp PPTase inh: inconclusive; BAZ2B block: 28µM*; G9a block: 45µM*; HP1b chromo inh: 28µM*

How did O=C(CN1C(=O)c2cccc3cccc1c23)Nc1ccc(S(=O)(=O)N2CCOCC2)cc1 do in these assays?
JMJD2A Tudor inh: -14%; Sfp PPTase inh: 8%; TDP1 block: 2%; BAZ2B block: 20%; G9a block: 19%[59 µM]; HP1b chromo inh: 60%

What do the screens show for `CCN(CC)CCN(C(=O)c1ccc(N2C(=O)CCC2=O)cc1)c1nc2cc3c(cc2s1)OCCO3`?
JMJD2A Tudor inh: -32%; Sfp PPTase inh: inconclusive; TDP1 block: 1%; G9a block: 50µM*; HP1b chromo inh: 13%[57 µM]

Results for O=[N+]([O-])c1cccc(S(=O)(=O)Nc2ccc(-c3ccc(N4CCOCC4)nn3)cc2)c1 ?
JMJD2A Tudor inh: -26%; BAZ2B block: -6%; G9a block: 45µM*; HP1b chromo inh: 13%

How did CN(C(=O)CSc1ncnc2sc3c(c12)CCCC3)C1CCS(=O)(=O)C1 (centres undefined) do in these assays?
JMJD2A Tudor inh: -19%; TDP1 block: 2%; HP1b chromo inh: 2%[57 µM]

What do the screens show for `Cc1cccc(C)c1OCC(=O)NC1CC1`?
JMJD2A Tudor inh: 2%; Sfp PPTase inh: 50µM*; TDP1 block: 4%; BAZ2B block: 1%; G9a block: 60%; HP1b chromo inh: 21%

Results for O=C(NN1C(=O)NC2(CCCCC2)C1=O)c1ccc(-c2ccccc2Cl)o1 ?
JMJD2A Tudor inh: -8%; TDP1 block: 1%[56.1 µM]; BAZ2B block: -24%; G9a block: 0%[2.33 µM]; HP1b chromo inh: 26%

Results for C/C(=N/NC(=O)c1cc2ccccc2cc1O)C1C(=O)c2ccccc2C1=O ?
JMJD2A Tudor inh: 16µM*; Sfp PPTase inh: 0%; TDP1 block: -8%; BAZ2B block: inconclusive; G9a block: 40µM*; HP1b chromo inh: 22µM*

Results for COC(=O)C1=C(C)N=c2s/c(=C/c3ccoc3)c(=O)n2C1c1ccccc1 (centres undefined) ?
JMJD2A Tudor inh: inconclusive; Sfp PPTase inh: 79µM*; TDP1 block: 0%; BAZ2B block: inconclusive; G9a block: inconclusive; HP1b chromo inh: inconclusive

What do the screens show for `CCOC(=O)N1CCN(Cc2nc3cc(NC(=O)c4cccc(C)c4)ccc3n2C(C)C)CC1`?
JMJD2A Tudor inh: -30%; TDP1 block: 7%; BAZ2B block: inconclusive; G9a block: 9%[59 µM]; HP1b chromo inh: 23%

How did CC(C)(C)NS(=O)(=O)c1ccc(NC(=O)c2cc(-c3ccccc3)nc3ccccc23)cc1 do in these assays?
JMJD2A Tudor inh: -2%; Sfp PPTase inh: 14%; TDP1 block: 0%; BAZ2B block: -10%; G9a block: 3%[2.33 µM]; HP1b chromo inh: 18%

Results for COc1cccc(CN(C(=O)/C=C/c2ccco2)C2CCS(=O)(=O)C2)c1 (centres undefined) ?
JMJD2A Tudor inh: -19%; Sfp PPTase inh: 25µM*; TDP1 block: 5%; BAZ2B block: -29%; G9a block: 18µM*; HP1b chromo inh: 10%

Results for CN(C)c1ccc(C(=O)/C=C/c2ccccc2)cc1 ?
JMJD2A Tudor inh: -5%; Sfp PPTase inh: -28%; TDP1 block: 3%; BAZ2B block: 0%; G9a block: 2%; HP1b chromo inh: 34%

How did COCCCNc1oc(-c2ccc(COc3ccc(Cl)cc3)o2)nc1C#N do in these assays?
JMJD2A Tudor inh: inconclusive; TDP1 block: 8%; BAZ2B block: inconclusive; G9a block: 8.9µM*; HP1b chromo inh: -28%

How did O=c1c2c(-c3ccc([N+](=O)[O-])cc3)csc2nc2n1CCC2 do in these assays?
JMJD2A Tudor inh: -30%; Sfp PPTase inh: inconclusive; TDP1 block: 3%; BAZ2B block: -1%; G9a block: 7.9µM*; HP1b chromo inh: inconclusive

Results for O=C(NCC(c1ccco1)N1CCCCC1)c1cccc(NS(=O)(=O)c2ccc(Br)cc2)c1 (centres undefined) ?
JMJD2A Tudor inh: -33%; TDP1 block: 6%; BAZ2B block: -1%; G9a block: 7%[0.501 µM]; HP1b chromo inh: -4%

Results for COc1ccc(/C=C2\N=C(C(C)(C)C)OC2=O)c(OC)c1 ?
JMJD2A Tudor inh: -26%; Sfp PPTase inh: 14%; TDP1 block: 3%; BAZ2B block: -15%; G9a block: -11%[59 µM]; HP1b chromo inh: 18%[57 µM]

How did N#CCC(=O)Nc1ccc(C(=O)Nc2cccnc2)cc1 do in these assays?
JMJD2A Tudor inh: -9%; Sfp PPTase inh: 7%; TDP1 block: -10%; BAZ2B block: -11%; G9a block: -1%; HP1b chromo inh: 61%

How did Oc1c(N=Nc2ccccn2)ccc2ccccc12 do in these assays?
JMJD2A Tudor inh: 2.8µM*; Sfp PPTase inh: -15%; TDP1 block: 16%; BAZ2B block: 3.2µM*; G9a block: 19%[0.501 µM]; HP1b chromo inh: 5µM*

Screening data as filed in PubChem BioAssay.
